B1: unnamed (peptide)
chain: LKPPIGRPPKFPKSP

Biological target: AgAbp1
Assay: SPOT peptide array binding signal intensity (averaged, normalized) (arbitrary units (background-subtracted, floor 0; scale differs between SH3 domains)); higher = stronger binding of the SH3 domain to the peptide
In short: (§1)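 Binding signal refers to normalized, background-subtracted spot intensity averaged over replicates, expressed in arbitrary units that differ between domains. GST-fused SH3 domains from four yeast species were incubated at 10 μg/ml overnight at 4°C on cellulose membranes of synthetic 15-mer peptides with cysteines replaced by serines. Bound protein was detected with anti-GST antibody, an HRP anti-mouse secondary and luminol, and quantified with Genespotter.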

Binder | SPOT peptide array binding signal intensity
B1 | 926

Biological target: AgBbc1
Assay: as above
In short: as §1

Binder | SPOT peptide array binding signal intensity
B1 | 160

Biological target: AgBem1-D1
Assay: as above
In short: as §1

Binder | SPOT peptide array binding signal intensity
B1 | 27

Biological target: AgBzz1-D1
Assay: as above
In short: as §1

Binder | SPOT peptide array binding signal intensity
B1 | 57

Biological target: AgBzz1-D2
Assay: as above
In short: as §1

Binder | SPOT peptide array binding signal intensity
B1 | 4

Biological target: AgCyk3
Assay: as above
In short: as §1

Binder | SPOT peptide array binding signal intensity
B1 | ≤ 0

Biological target: AgFus1
Assay: as above
In short: as §1

Binder | SPOT peptide array binding signal intensity
B1 | ≤ 0

Biological target: AgHof1
Assay: as above
In short: as §1

Binder | SPOT peptide array binding signal intensity
B1 | 300

Biological target: AgHse1
Assay: as above
In short: as §1

Binder | SPOT peptide array binding signal intensity
B1 | ≤ 0

Biological target: AgLsb1
Assay: as above
In short: as §1

Binder | SPOT peptide array binding signal intensity
B1 | ≤ 0

Biological target: AgLsb4
Assay: as above
In short: as §1

Binder | SPOT peptide array binding signal intensity
B1 | ≤ 0

Biological target: AgMyo5
Assay: as above
In short: as §1

Binder | SPOT peptide array binding signal intensity
B1 | 1220

Biological target: AgNbp2
Assay: as above
In short: as §1

Binder | SPOT peptide array binding signal intensity
B1 | ≤ 0

Biological target: AgRvs167
Assay: as above
In short: as §1

Binder | SPOT peptide array binding signal intensity
B1 | 0.583

Biological target: AgSho1
Assay: as above
In short: as §1

Binder | SPOT peptide array binding signal intensity
B1 | ≤ 0

Biological target: AgSla1-D1-D2
Assay: as above
In short: as §1

Binder | SPOT peptide array binding signal intensity
B1 | 21.5

Biological target: AgSla1-D3
Assay: as above
In short: as §1

Binder | SPOT peptide array binding signal intensity
B1 | ≤ 0

Biological target: CaAbp1-D1
Assay: as above
In short: as §1

Binder | SPOT peptide array binding signal intensity
B1 | 1440

Biological target: CaAbp1-D2
Assay: as above
In short: as §1

Binder | SPOT peptide array binding signal intensity
B1 | 2140

Biological target: CaBbc1
Assay: as above
In short: as §1

Binder | SPOT peptide array binding signal intensity
B1 | 1150

Biological target: CaBem1-D1
Assay: as above
In short: as §1

Binder | SPOT peptide array binding signal intensity
B1 | 98

Biological target: CaBzz1-D1
Assay: as above
In short: as §1

Binder | SPOT peptide array binding signal intensity
B1 | 239

Biological target: CaBzz1-D2
Assay: as above
In short: as §1

Binder | SPOT peptide array binding signal intensity
B1 | 165

Biological target: CaCyk3
Assay: as above
In short: as §1

Binder | SPOT peptide array binding signal intensity
B1 | 16.5

Biological target: CaFus1
Assay: as above
In short: as §1

Binder | SPOT peptide array binding signal intensity
B1 | 49

Biological target: CaHof1
Assay: as above
In short: as §1

Binder | SPOT peptide array binding signal intensity
B1 | ≤ 0

Biological target: CaHse1
Assay: as above
In short: as §1

Binder | SPOT peptide array binding signal intensity
B1 | 1.5

Biological target: CaLsb1
Assay: as above
In short: as §1

Binder | SPOT peptide array binding signal intensity
B1 | ≤ 0

Biological target: CaLsb4
Assay: as above
In short: as §1

Binder | SPOT peptide array binding signal intensity
B1 | 2

Biological target: CaMyo5
Assay: as above
In short: as §1

Binder | SPOT peptide array binding signal intensity
B1 | 45.5

Biological target: CaNbp2
Assay: as above
In short: as §1

Binder | SPOT peptide array binding signal intensity
B1 | ≤ 0

Biological target: CaRvs167
Assay: as above
In short: as §1

Binder | SPOT peptide array binding signal intensity
B1 | 0.917

Biological target: CaRvs167-3
Assay: as above
In short: as §1

Binder | SPOT peptide array binding signal intensity
B1 | 3.12

Biological target: CaSho1
Assay: as above
In short: as §1

Binder | SPOT peptide array binding signal intensity
B1 | ≤ 0

Biological target: CaSla1-D1-D2
Assay: as above
In short: as §1

Binder | SPOT peptide array binding signal intensity
B1 | 908

Biological target: CaSla1-D3
Assay: as above
In short: as §1

Binder | SPOT peptide array binding signal intensity
B1 | 3.25

Biological target: ScAbp1
Assay: as above
In short: as §1

Binder | SPOT peptide array binding signal intensity
B1 | 887

— the supplement of paper PMC4466140
